The record followed here is PubChem BioAssay (NCI).

About 83,000 compounds went through this panel and 20% of them were active in at least one assay; those are over-represented in the sample as a whole.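 Method: cells in 96-well plates; compound added at one concentration; 48 h incubation; percent growth measured; values under 10 scored active.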 Unmarked numbers belong to inactive results. Active and inactive are the calls of the source.

The first experiment concerns OVCAR-4 ovarian. Briefly: NCI-60 one-dose screen, 48 h (100 = growth as untreated, 0 = no growth, -100 = all killed). The following applies: 10 µM unless noted.
For `COc1ccc2c(c1)C(=O)/C(=C/c1cccc(OCC(=O)c3ccccc3)c1)CC2`, the growth is 81.5%.
The same measure, in the same setting: the result for `NC(=Nc1ccccc1)SCCCCSC(N)=Nc1ccccc1` reads 77.3%; that for `CC/C(=C\c1ccc(N(C)C)cc1)c1ccncc1`, 69.5%.
Regarding `CCOC(=O)c1cc(-c2cccnc2)nc2c(Cl)cc(Cl)cc12`, the growth is 89.9%.
On to `Clc1ccc(-n2cnc3c(Cl)ncnc32)cc1Cl`, for which the growth was 103%.
For `O=C(CSCC(=O)N/N=C/c1ccccc1O)N/N=C\c1ccccc1O`, the growth was 27.5%.
With `COc1ccc(C(=O)COc2cccc(/C=C3\Oc4ccc5ccccc5c4C3=O)c2)cc1`, the growth was 94.9%.
On to `CC(=O)NC1(C(=O)O)CCCC1`, for which the growth is 112%.
Same read-out and setting: in the case of `CCOC(=O)C1=NN(c2ccc(Cl)cc2)C2C3N(c4ccc(Cl)cc4)N=C(C(=O)OCC)N3c3ccccc3N12` (centres undefined) it was 92.4%; in that of `CC(=O)Oc1ccc(C23c4ccccc4C2(OC(C)=O)c2cc(OC(C)=O)ccc23)cc1` (centres undefined), 92.3%; in that of `COc1ccc(/C=C2\NC(=S)NC2=O)cc1`, 117%.
`O=C(/C=C/c1ccccc1)CC(c1ccccc1)N1CCOCC1` (centres undefined): the growth is 105%.
Same read-out and setting: in the case of `CCn1c2ccccc2c2ccc(C(C)=O)cc21` it was 96.7%; in that of `Cc1ccc(C=C2C(Cl)=C(Cl)C(Cl)=C2Cl)cc1`, -35.3% (active); in that of `Cc1ccccc1NC(=O)c1cc2ccccc2cc1O`, 56.1%.
Turning to `c1ccc(-n2nnnc2-c2cccc3ccccc23)cc1`, the growth is 59.6%.
On to `Nc1ccccc1-c1ccc([N+](=O)[O-])cc1`, for which the growth was 63.2%.
In the case of `c1cnc2ccc3ncccc3c2c1`, the growth was 110%.
For the molecule `CC(=O)n1c2ccccc2c2ccccc21`, the growth is 105%.
Regarding `CC1=CC(=O)C(C(C)=Nc2ccccc2Cl)C(=O)O1` (centres undefined), the growth is 99.5%.
In the case of `COc1c(O)cc2oc3cc(O)c(CC=C(C)C)c(O)c3c(=O)c2c1C/C=C(\C)CCC=C(C)C`, the growth was 72.6%.
Take `CCOC(=O)c1ccccc1OC(=O)NNc1ccccc1`: the growth was 63.6%.
In the case of `O=C(/C=C/c1cc2ccccc2[nH]c1=O)c1ccc(O)cc1`, the growth was 62.9%.
With `COc1cc(/C=C2\COc3ccc(O)cc3C2=O)cc(OC)c1`, the growth was 93.4%.
The same measure, in the same setting: in the case of `ClC1=C(Cl)C(Cl)=C(Cl)C1=C/C=C/c1ccccc1` it was 14.7%; in that of `COc1cccc(CCC2C(=O)CCCC2=O)c1`, 124%; in that of `CSc1ncc2ncn(C3OC(CO)C(O)C3O)c2n1` (centres undefined), 101%.
`CN(C)CCCN1c2nc3ccccc3cc2Sc2cc3ccccc3nc21`: the growth was 18.9%.
For the molecule `Cc1c(C)c(N2C(=O)C=CC2=O)c(C)c(C)c1N1C(=O)C=CC1=O`, the growth was 104%.
For `CC12CCC3C(CCC4CC(=O)/C(=C\O)CC43C)C1CCC(=O)O2` (centres undefined), the growth is 112%.
Regarding `CC(C)C/C(=N\NC(=O)c1ccncc1)c1cc(Cl)ccc1O`, the growth was 14.5%.
On to `OC(Cc1cccnc1)c1ccccc1` (centres undefined), for which the growth is 107%.
On the same count and under the same terms, the result for `Cn1cnc([N+](=O)[O-])c1S(=O)(=O)Oc1ccc(Cl)cc1` reads 102%; that for `O=C(N1CCC(CN=c2cc3n(-c4ccc(Cl)cc4)c4ccccc4nc-3cc2Nc2ccc(Cl)cc2)CC1)N1CC1`, -74.6% (active).
As to `CN1COc2ccc3ccccc3c2C1`, the growth was 91.7%.
Regarding `CCCCCCCC1(C)NC(=O)NC1=O` (centres undefined), the growth was 105%.
On the same count and under the same terms, the result for `CC(O)c1nc2c(c(=O)n(C)c(=O)n2C)n1C` (centres undefined) reads 104%.

In the next experiment the test system is SK-OV-3 ovarian. The experiment is described as above. The note with it: 10 µM unless noted.
In the case of `COc1ccc2c(c1)C(=O)/C(=C/c1cccc(OCC(=O)c3ccccc3)c1)CC2`, the growth is 120%.
As to `NC(=Nc1ccccc1)SCCCCSC(N)=Nc1ccccc1`, the growth is 108%.
As to `CC/C(=C\c1ccc(N(C)C)cc1)c1ccncc1`, the growth was 74.6%.
Regarding `CCOC(=O)c1cc(-c2cccnc2)nc2c(Cl)cc(Cl)cc12`, the growth is 91.2%.
As to `Clc1ccc(-n2cnc3c(Cl)ncnc32)cc1Cl`, the growth is 99.8%.
For `O=C(CSCC(=O)N/N=C/c1ccccc1O)N/N=C\c1ccccc1O`, the growth is 27.8%.
With `COc1ccc(C(=O)COc2cccc(/C=C3\Oc4ccc5ccccc5c4C3=O)c2)cc1`, the growth was 99.5%.
Still for that read-out and setting: in the case of `CC(=O)NC1(C(=O)O)CCCC1` it was 118%; in that of `CCOC(=O)C1=NN(c2ccc(Cl)cc2)C2C3N(c4ccc(Cl)cc4)N=C(C(=O)OCC)N3c3ccccc3N12` (centres undefined), 115%.
Consider `CC(=O)Oc1ccc(C23c4ccccc4C2(OC(C)=O)c2cc(OC(C)=O)ccc23)cc1` (centres undefined), for which the growth was 110%.
Turning to `COc1ccc(/C=C2\NC(=S)NC2=O)cc1`, the growth was 83.8%.
`O=C(/C=C/c1ccccc1)CC(c1ccccc1)N1CCOCC1` (centres undefined): the growth is 98.4%.
`CCn1c2ccccc2c2ccc(C(C)=O)cc21`: the growth is 111%.
Consider `Cc1ccc(C=C2C(Cl)=C(Cl)C(Cl)=C2Cl)cc1`, for which the growth was -38.5% (active).
On to `Cc1ccccc1NC(=O)c1cc2ccccc2cc1O`, for which the growth was 61.1%.
On to `c1ccc(-n2nnnc2-c2cccc3ccccc23)cc1`, for which the growth was 5.6% (active).
For `Nc1ccccc1-c1ccc([N+](=O)[O-])cc1`, the growth was 90.6%.
Consider `c1cnc2ccc3ncccc3c2c1`, for which the growth is 106%.
Regarding `CC(=O)n1c2ccccc2c2ccccc21`, the growth was 122%.
With `CC1=CC(=O)C(C(C)=Nc2ccccc2Cl)C(=O)O1` (centres undefined), the growth is 104%.
On to `COc1c(O)cc2oc3cc(O)c(CC=C(C)C)c(O)c3c(=O)c2c1C/C=C(\C)CCC=C(C)C`, for which the growth was 100%.
In the case of `CCOC(=O)c1ccccc1OC(=O)NNc1ccccc1`, the growth was 93.7%.
With `O=C(/C=C/c1cc2ccccc2[nH]c1=O)c1ccc(O)cc1`, the growth was 39.8%.
Same read-out and setting: in the case of `COc1cc(/C=C2\COc3ccc(O)cc3C2=O)cc(OC)c1` it was 91.7%.
As to `ClC1=C(Cl)C(Cl)=C(Cl)C1=C/C=C/c1ccccc1`, the growth is -22% (active).
As for `COc1cccc(CCC2C(=O)CCCC2=O)c1`, the growth was 102%.
The same measure, in the same setting: the result for `CSc1ncc2ncn(C3OC(CO)C(O)C3O)c2n1` (centres undefined) reads 104%; that for `CN(C)CCCN1c2nc3ccccc3cc2Sc2cc3ccccc3nc21`, -35.3% (active).
`Cc1c(C)c(N2C(=O)C=CC2=O)c(C)c(C)c1N1C(=O)C=CC1=O`: the growth was 114%.
`CC12CCC3C(CCC4CC(=O)/C(=C\O)CC43C)C1CCC(=O)O2` (centres undefined): the growth is 128%.
Still for that read-out and setting: the result for `CC(C)C/C(=N\NC(=O)c1ccncc1)c1cc(Cl)ccc1O` reads 24.5%.
As for `OC(Cc1cccnc1)c1ccccc1` (centres undefined), the growth is 112%.
Same read-out and setting: in the case of `Cn1cnc([N+](=O)[O-])c1S(=O)(=O)Oc1ccc(Cl)cc1` it was 104%; in that of `O=C(N1CCC(CN=c2cc3n(-c4ccc(Cl)cc4)c4ccccc4nc-3cc2Nc2ccc(Cl)cc2)CC1)N1CC1`, -63.7% (active); in that of `CN1COc2ccc3ccccc3c2C1`, 103%.
Consider `CCCCCCCC1(C)NC(=O)NC1=O` (centres undefined), for which the growth was 114%.
On the same count and under the same terms, in the case of `CC(O)c1nc2c(c(=O)n(C)c(=O)n2C)n1C` (centres undefined) it was 102%.
